# Compound activity: PubChem, National Center for Advancing Translational Sciences (NCATS)
# IL1B secr inh = blocks inflammasome-driven IL-1 beta release. activity change, % at 57.5 µM. THP-1 LPS/ATP IL-1B secretion, AlphaLISA, 16 h; hits give low values. hit rate 4.7% among 360,000; in the data active = activity change below about -50%; inconclusive = mostly about -30% to -49%
#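 Secreted IL-1B measured by AlphaLISA bead assay after 16 h compound exposure of THP-1 cells; compounds (final up to 57.5 uM) added 1 h before LPS (250 ng/mL) and ATP (1.25 mM) stimulation; lower signal means less secretion.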
# CtBP-E1A blk = CtBP/E1A binding inhibition; AlphaScreen GST-E1A/His-CtBP binding, 1536-well; hits give low values; activity change, % (test concentration not listed); hit rate 0.49% among 340,000; in the data active = activity change below about -65%; inconclusive = mostly about -30% to -63%
#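 Steps: dispense buffer (Tris pH 8.0, NaCl 300 mM, TCEP 1 mM, BSA, Tween 20); add 5X protein mix (GST-E1A, His-CtBP, 125 nM each); pin 23 nL compound; 2 h at 37 °C, dark; add 5X beads (50 ug/mL); 1 h; read.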
# Six1-Eya2 blk = blocks human Six1 binding to Eya2; Q15475+O00167; AlphaScreen GST-Six1/His-Eya2 binding, biochemical; hits give low values; activity change, % (test concentration not listed); hit rate 0.56% among 360,000; AID 651725; in the data active = activity change below about -65%; inconclusive = mostly about -30% to -63%
#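 Six1/Eya2 binding was read as AlphaScreen signal after compounds were pinned into GST-Six1 plus His-tagged Eya2 (5X stock 250/500 nM) in pH 8.0 Tris/NaCl/TCEP buffer, beads added, then incubated 1 h, 37 C, dark.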
# TDP1 cell CPT = growth inhibition of DT40 Tdp1-/-;hTDP1 cells with camptothecin (screen for TDP1 inhibitors); chicken DT40 Tdp1-/-;hTDP1 cells + 20 nM CPT, ATP luminescence, 48 h; Potency, µM (top dose mostly 46.2 µM), for the others: at the top dose activity change, negative = growth inhibition, usual class: inhibitors; hit rate 12% among 420,000; AID 686979; also: potency is read from the fitted curve at half-maximal effect; nearly all actives have a fitted effect of over 55% in size
#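 Chicken DT40 Tdp1-/- cells complemented with human TDP1, 400 cells/well, exposed to compounds plus 20 nM camptothecin for at least 48 h at 37 C; viability read as ATP content by CellTiter-Glo luminescence.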
# DT40 TDP1 no CPT = qHTS for Inhibitors of human tyrosyl-DNA phosphodiesterase 1 (TDP1): qHTS in cells in absence of CPT; DT40 Tdp1-/- hTDP1 cells, no CPT, ATP luminescence, 48 h; Potency, µM (doses to about 46.2 µM), for the others: top-dose activity change, negative = growth inhibition, hits mostly inhibitors; hit rate 15% among 420,000; AID 686978, 2013; also: potency is read from the fitted curve at half-maximal effect; nearly all actives have a fitted effect of over 55% in size
#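 Readout: luminescence from CellTiter-Glo after 30 min in the dark at RT. Cells: DT40 Tdp1-/- with stable hTDP1, 400/well. Exposure: compounds alone, ≥48 hr, 37 °C.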
# TDP1 inh = TDP1 (human) enzyme inhibition. hit rate 0.28% among 350,000. recombinant TDP1, AlphaScreen DNA substrate cleavage. Potency, µM (series often up to 130 µM), for inactives: at the top dose activity change, negative = inhibition, usual class: inhibitors; also: potency is read from the fitted curve at half-maximal effect; nearly all actives have a fitted effect of over 40% in size
#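 Compounds were preincubated with Tdp1 (1 nM final) for 15 min at room temperature before substrate (15 nM final) started a 5 min reaction; beads (10 ug/ml final) were then added for 10 min before AlphaScreen detection.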
# * marks the source's active call; other numbers are inactive results; u = inconclusive; x = no result shown; [ ] = dose if it differs, or a comment. The list is not random: actives were taken first. Their share in the collection is about 18%. Unless noted, calls follow the shape of the dose curve; as a rule, active = well fitted curve in the direction sought with a large enough effect; inconclusive = small, poorly fitted or top-dose-only effect, or another doubt; inactive = no such curve, though single readings can be large; an effect the other way counts as inactive or inconclusive. % is scaled to controls: 0 for no effect and ±100 for the full control effect.
SMILES,IL1B secr inh,CtBP-E1A blk,Six1-Eya2 blk,TDP1 cell CPT,DT40 TDP1 no CPT,TDP1 inh
Cc1c(-c2ccccc2)nc(N)c(C#N)c1-c1cccnc1,5,x,8,-2%,-1%,x
CCSc1ncc(Cl)c(C(=O)Nc2ccccc2C)n1,3,9,17,-11%,1%,x
COc1cccc(NC(=O)[C@H](C)NC(=O)N2CCn3c2nc2ccccc23)c1,13,-1,-1,-14%,5%,0%
FC(F)(F)c1ccc(C2[C@H]3CN(CC4CCCCC4)[C@H](c4ccccc4)C34CC2(c2cccnc2)C4)cc1 (stereo partly specified),-4,1,-2,u,16µM*,9%
CCN1CCN(c2ccc(S(=O)(=O)N3CCCCC3)cc2NC(=O)COc2ccc(Cl)c(C)c2)CC1,-12,-7,-7,16µM*,13µM*,6%
Cc1nn2c(COc3ccc(NC(=O)c4ccccc4Cl)cc3)nnc2c2ccccc12,u,-30,u,18µM*,23µM*,3%
COc1ccc(COC(=O)c2c(C)nn(-c3ccccc3)c2Cl)cc1,-7,46,18,-16%,-6%,56µM*
CC(C)CNC(=S)N1CCC(C(=O)c2ccc(Cl)cc2)CC1,-21,-21,-25,10µM*,u,x
CCOc1cc(N2CCOCC2)c(OCC)cc1NC(=O)C1CC(=O)N(c2ccccc2OCC)C1 (stereo unspecified),-13,-12,-3,-11%,-10%,-3%[56.1 µM]
Cc1ccc(CNC(=O)c2ccc(CSCc3c(F)cccc3Cl)o2)cc1,x,x,x,-30%,-14%,3%
CCOC(=O)c1c(NC(=O)c2ccncc2)sc(C)c1C,-2,x,22,u,u,2%
Cc1ccc(/C=C2/NC(=O)N(c3ccccc3)C2=O)o1,0,5,-3,10µM*,16µM*,8%
S=c1nc2ccccc2c2nc(-c3ccccc3Cl)[nH]n12,36,x,0,3.3µM*,3.7µM*,x
Cc1ncc(CO)c(/C=N/NC(=S)Nc2ccc(F)cc2)c1O,50,-86*,-90*,16µM*,10µM*,8%
COc1ccc(Nc2nc(-c3cccnc3)cs2)c(OC)c1,u,4,-29,u,u,x
COc1ccccc1NC(=O)c1ccc2c(=O)n3c(nc2c1)CCC3,-17,-18,-26,-10%,u,3%
COCCn1c(=O)[nH]c2cc(C(=O)N3CCN(c4ccc(OC)cc4)CC3)ccc2c1=O,27,12,1,-31%,u,-12%[0.0935 µM]
COCCCN(Cc1cc(OC)c(OC)c(OC)c1)C(=S)Nc1cccc(SC)c1,6,7,-10,16µM*,8.2µM*,x
COc1ccc(C(=O)COC(=O)C(Cc2c[nH]c3ccccc23)NC(=O)c2ccc(C(C)(C)C)cc2)cc1 (stereo unspecified),x,x,x,18µM*,13µM*,2%[12.3 µM]
COc1ccc(CCNC(=O)c2ccc3c(Cl)c4c(nc3c2)CCCC4)c(OC)c1,x,x,x,16µM*,18µM*,6%
CC(OC(=O)C1=COCCO1)C(=O)Nc1cccc(S(=O)(=O)N2CCOCC2)c1 (stereo unspecified),17,8,-2,-9%,-4%,x
CCOc1cc(N2CCOCC2)c(OCC)cc1NC(=O)COC(=O)c1cc2ccccc2cc1O,3,0,3,u,u,3%
O=C(/C=C/c1ccc([N+](=O)[O-])cc1)Nc1ncc([N+](=O)[O-])s1,-78*,x,-1,5.8µM*,8.2µM*,2%
O=C(CCN1C(=O)S/C(=C\c2ccccc2)C1=O)N1CCOCC1,-80*,-2,-1,u,-30%,x
COc1ccc(O)c(/C=N/NC(=O)CCC(=O)Nc2ccc(C)cc2)c1,68,x,-1,u,21µM*,x
SMILES,IL1B secr inh,CtBP-E1A blk,Six1-Eya2 blk,TDP1 cell CPT,DT40 TDP1 no CPT,TDP1 inh
COc1ccc(CN2C(=O)c3ccccc3C2c2nnnn2-c2ccc3c(c2)OCCO3)cc1 (stereo unspecified),-19,-23,3,u,16µM*,x
Cc1ccc(OCCN2CCC2(C)C(=O)Nc2ccc3c(c2)OCO3)cc1 (stereo unspecified),-19,-15,-3,-25%,-25%,x
CCOC(=O)N1CCc2c(sc3[nH]c(=S)[nH]c(=S)c23)C1,43,-3,-3,1%,-11%,x
CCOC(=O)CN1C(=N)N(c2nc(NC(C)C)nc(OC)n2)CC1=O,-15,x,-2,-6%,-11%,x
O=c1cc(-c2cccc(F)c2)[nH]c2ccccc12,51,-2,3,1µM*,0.58µM*,7%[234 µM]
Cc1c(C(=O)NCc2cccc(Cl)c2)sc2nc[nH]c(=O)c12,x,x,x,u,u,7%
CCc1cccc(C)c1NC(=O)CCCN1C(=O)C(c2ccccc2)Oc2cccnc21 (stereo unspecified),x,x,x,u,u,3%
Cc1ccc(CNC(=O)c2ccc(N3CCC4(CC3)CC(c3ccccc3)=NO4)c(NC(=O)c3ccccc3)c2)cc1,-21,-3,6,-36%,-21%,-5%
O=C(NCc1cccc(C(F)(F)F)c1)C1CC(c2ccccc2F)=NO1 (stereo unspecified),-23,x,-1,u,29µM*,x
CCOC(=O)N1CCC(NC(=O)c2ccc3c(c2)N(Cc2ccc(F)cc2)CCS3)CC1,-8,-9,-14,23µM*,23µM*,3%
COc1cc(OC)c(NC(=O)N2CCc3c([nH]c4ccccc34)C2c2ccccc2F)cc1Cl (stereo unspecified),x,x,x,18µM*,23µM*,3%
COc1ccc(OCc2cccc(C(=O)O)c2)cc1,1,-6,-6,u,u,0%
O=C(COC(=O)CSc1ccc([N+](=O)[O-])cc1)NCCCc1ccccc1,6,24,0,15µM*,u,3%
CC(=O)N1CCC2(CC1)CCN(c1cccc(-c3ccccc3)c1)CC2,x,x,x,u,21µM*,x
CC(C)C(=O)OCC(=O)Nc1ccc(N=Nc2ccccc2)cc1,u,u,u,0%,-30%,8%
COc1ccc(-n2cnnc2SCC(=O)N2CCN(c3ccccc3)CC2)cc1,-10,-2,u,-20%,u,6%
COc1ccc(-c2cc(C(=O)N/N=C/c3ccc4c(c3)OCO4)c3ccccc3n2)c(OC)c1,-17,u,u,9.2µM*,1.8µM*,6%
CCc1sc(C(=O)N(CCCOC)c2c(N)n(CC(C)C)c(=O)[nH]c2=O)cc1C,9,0,0,-25%,0%,-1%
CCN(CC)c1ncnc2c1ncn2[C@H]1CN(CCOC)C[C@@H](CO)O1,6,2,6,1%,-20%,x
Cc1nc(NC(=O)c2ccccc2)sc1-c1cc(C(=O)N2CCOCC2)nn1CCO,-29,2,3,12%,14%,x
